Bioassay records: PubChem, several laboratories
RN4220 kill = growth inhibition of S. aureus RN4220, primary screen, OD600 | 16 h | AID 1259311, 2017 | inhibition, % (no concentration beside the values) | 0.33% of 330,000 active; in the data active means inhibition above about 85%
BJeLR lethal = MLPCN primary cell-based screen for lethality selective to Ras in HRASV12 cells; BJeLR (HRASV12) viability, CellTiter-Glo ATP luminescence, 48 h; inhibition, % (concentration not given with the values); 0.17% of 300,000 active; in the data active means inhibition above about 50%
PriA SSB inh = inhibitors of Klebsiella pneumoniae PriA binding to SSB C-terminal tail, primary screen, biochemical, AlphaScreen; AID 1272365, 2023; 0.6% of 430,000 active; PriA–SSB C-terminal tail interaction (Klebsiella pneumoniae); inhibition, % at 33 µM; AlphaScreen SSBct-PriA binding, biotinylated peptide; in the data active means inhibition mostly above about 37%, no sharp cut-off; inactive means mostly below about 20%
MazF activator = activators of E. coli MazEF toxin-antitoxin RNase, primary screen, biochemical, fluorescence, uHTS; Endoribonuclease toxin MazF (Escherichia coli (strain K12)), P0AE70; FAM/BHQ RNA-DNA oligo cleavage fluorescence, 5 h; activation, % at 20 µM; 0.32% of 350,000 active; AID 504720, 2011; in the data active means activation above about 50%
Target sequence (P0AE70 whole entry, looked up): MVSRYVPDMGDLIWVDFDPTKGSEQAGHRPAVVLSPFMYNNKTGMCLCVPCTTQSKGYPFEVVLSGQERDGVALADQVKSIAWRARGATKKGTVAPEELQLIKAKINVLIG
Sa ugtP lethal = growth inhibition of ugtP-null S. aureus, primary screen, RN4220 ugtP deletion, OD600; 16 h; growth inhibition, % (concentration not given with the values); 0.54% of 330,000 active; in the data active means growth inhibition above about 68%
Numbers stand for hits; n = inactive; x = no result given; + = active, no number; ! = a repeat was not active. Compounds with a hit are over-represented: about 1.2% of the library has one in this group of screens.

SMILES	RN4220 kill	BJeLR lethal	PriA SSB inh	MazF activator	Sa ugtP lethal
O=C(CN1CCN(CCN2C(=O)c3cccc4cccc(c34)C2=O)CC1)c1ccc(F)cc1	n	n	n	n	n
Cc1cc(C)cc(OCC(=O)NN2C(=O)c3ccccc3C2=O)c1	n	n	n	n	n
Cc1cc(NC(=O)CCC(=O)N(Cc2ccco2)C2(C(=O)NC3CCCC3)CCCCC2)no1	n	n	n	n	n
CC(C)Oc1ccc(C(=O)NCC(=O)OCC(=O)N(C)Cc2cccs2)cc1	n	n	n	n	n
Cc1[nH]c2ccccc2c1/C=C(\C#N)C(=O)NCc1ccccc1	n	n	n	105.7	n
O=C(NCCCn1ccnc1)Nc1ccc(Cl)c(Cl)c1	n	n	76	n	n
COc1cc2nc(N(CCCN(C)C)C(=O)c3ccc(C(=O)c4ccccc4)cc3)sc2cc1OC	n	n	37!	n	n
CCN1/C(=C/c2cc[n+](C)cc2)C=Cc2cc(C)ccc21	n	x	x	n	100
CCCCCCCCOc1ccc(C2CC(=O)NC2=O)cc1 (stereo unspecified)	n	n	n	n	93
Oc1ccc2ccccc2c1C=Nc1cc(C(F)(F)F)ccc1N1CCCC1	n	n	n	+	94.6
O=[N+]([O-])c1cccnc1N1CCC(c2cc(-c3ccc(Cl)cc3Cl)n[nH]2)CC1	n	n	n	n	n
Cc1ccc(S(=O)(=O)N(CC(=O)O)c2ccc(Cl)c(C(F)(F)F)c2)cc1	n	n	n	n	n
COc1ccc(C(C)=NNC(=O)Cc2c(C)nc(C)[nH]c2=O)cc1	n	x	n	x	n
CCCc1cc(=O)[nH]c(-n2nc(C)cc2NC(=O)C(=O)NCc2ccc(F)cc2)n1	x	x	n	x	x
O=C(Nc1ccc(Br)c(C(F)(F)F)c1)c1ccc(C(F)(F)F)cc1	100.5	n	n	n	99.0
CC(=C/C(=O)O)/C(=C\c1ccc(Br)o1)C(=O)O	n	n	n	n	n
O=C(CSc1nnc(-c2ccccc2)c(-c2ccccc2)n1)Nc1ccc(Br)cn1	n	n	n	n	88
COC(=O)CCN(C(=O)c1ccc(N2CCCCC2)c([N+](=O)[O-])c1)c1ccccn1	n	n	n	n	n
COc1cccc(-c2sc3ccc(OC)cc3c2-c2ccc(C(N)=O)cc2)c1	n	x	n	n	n
O=C(O)Cc1ccc(N=Cc2c(O)ccc3ccccc23)cc1	n	n	n	n	n
OCCn1cnc2c(SCc3ccccc3)ncnc21	n	x	n	n	n
Cc1ccc2sc(N(CCN(C)C)C(=O)c3ccc4c(c3)OCCO4)nc2c1C	x	x	40.0	x	x
COc1ccc(C)cc1Nc1nc(-c2ccccc2O)nc2ccccc12	n	n	n	n	91
Cc1nc2ccccn2c1C(=O)NN=Cc1ccc([N+](=O)[O-])o1	98	x	n	x	n
COc1cccc(-c2cc(C(F)(F)F)nc(N3CCC(C)CC3)n2)c1	n	n	n	n	94.4
SMILES	RN4220 kill	BJeLR lethal	PriA SSB inh	MazF activator	Sa ugtP lethal
CCN(CC)c1ccc2cc(C(C)=O)c(=O)oc2c1	n	n	n	n	n
COc1ccc(S(=O)(=O)N2CCOCC2)cc1NC(=O)Cc1cccs1	n	x	n	n	n
O=C(Nc1nncs1)c1cc(Cl)ccn1	x	x	124	x	x
O=C(CN1CCN(C(=O)CNC(=O)c2ccc3c(c2)OCO3)CC1)Nc1ccc(F)cc1	n	x	53	n	n
Nc1nn(S(=O)(=O)c2cccc3nsnc23)cc1-c1ccc(Br)cc1	n	n	41.9	n	n
Nc1nc(-c2ccc(-c3ccccc3)cc2)cs1	n	n	n	n	n
O=S(=O)(O)c1cccc2c(N=Nc3ccc(O)c4ncccc34)cccc12	n	n	62	n	n
CN(C)S(=O)(=O)c1cccc(NC(=O)CNCc2ccccn2)c1	n	n	49.6	n	n
CC(C)(C)c1ccc2c(c1)OC(C(=O)NN=Cc1ccc([N+](=O)[O-])o1)CO2 (stereo unspecified)	100	x	x	x	100
CC1=C(C(=O)Nc2cc(C(=O)NCc3ccccc3)ccc2C)SCCO1	x	x	x	n	x
